Experimental findings from PubChem BioAssay (EPA / NIEHS) are described below.

Several values for one entry are separate records, joined by “and”; a condition that tells them apart may be missing. Equal values may be shown once. The source holds several records for some structures; these can differ, active in one and inactive in another. Activity calls are given as the source filed them. Rule for the calls: active = hit-call score of the fitted dose curve at least 0.9, where 1 is the maximum; inactive = score below 0.9.

Usually AC50 stands for the midpoint of the concentration-response curve, whichever way the signal moves.

Read-out in the assay: Monocyte Chemoattractant Protein-1 (MCP1), CCL2 (gene 6347)
Kind of assay: BSK_3C_MCP1: BioMAP Diversity Plus: 3C Assay for Monocyte Chemoattractant Protein-1 (MCP1) Biomarker Activity (AID 2283017). As to conditions: primary human endothelial cells (HUVEC); actives raise or lower the signal. As to the method: BSK_3C is a cell-based, multiplexed-readout assay that uses umbilical vein endothelium, a human vascular primary cell, with measurements taken at 24 hours after chemical dosing in a 96-well plate.BSK_3C_MCP1 is an assay component measured in the BSK_3C assay. It measures MCP-1 antibody related to regulation of gene expression using ELISA technology.Data from the assay component BSK_3C_MCP1 was analyzed into 1 assay endpoint. This assay endpoint, BSK_3C_MCP1, was analyzed with bidirectional fitting relative to DMSO as the negative control and baseline of activity. Using a type of binding reporter, gain or loss-of-signal activity can be used to understand changes in the signaling as they relate to the gene CCL2. Furthermore, this assay endpoint can be referred to as a primary readout, because this assay has produced multiple assay endpoints where this one serves a signaling function. To generalize the intended target to other relatable targets, this assay endpoint is annotated to the cytokine intended target family, where the subfamily is chemotactic factor.
The levels of cell surface (or secreted, indicated by the prefix "s") biomarker endpoints were measured by ELISA. Overt cytotoxicity to cells in confluent adherent cultures (all systems other than the BT system) was assessed by measuring total protein levels using sulforhodamine B (SRB) staining in parallel cultures at the time of biomarker measurements, indicated as SRB endpoints. For proliferation assays for adherent cell types, individual cell types are cultured at sub-confluence and relative cell numbers quantified by SRB staining at time points optimized for each system (48 h: 3C and CASM3C systems; 72 h: BT and HDF3CGF systems; 96 h: SAg system). SRB was performed by staining cells with 0.1% SRB after fixation with 10% TCA and reading wells at 560 nm.Viability and proliferation of PBMC (T cells) was quantified by Alamar Blue reduction for the SAg and BT systems. For PBMC viability (referred to as PBMC Cytotoxicity within the assay endpoint names), cells were plated (75,000/well in a 96-well plate) and then chemical samples added for 1 h before addition of activators, SEB and TSST-1 (20 ng/mL final concentration each). Cells were incubated for 90 h. Then, Alamar Blue (20 uL/well) (Invitrogen, Cat DAL1100) was added for 6 h, and the plates were read with a fluorescence microplate reader at 546/580 nm (excitation/emission). For PBMC proliferation, cells were plated and activated as above but incubated for only 16 h prior to addition of Alamar Blue. Plates were read after 6 h.
Regarding `Cc1ccc(S(=O)(=O)OCC(F)(F)C(F)(F)C(F)(F)C(F)(F)C(F)(F)C(F)F)cc1`, the result was inactive.

As for `O=C(O)C(F)(F)C(F)(F)F`, the AC50 was 23 µM (active) and the result was inactive. For the molecule `FC(F)(F)C(F)(F)C(F)(F)N(C(F)(F)C(F)(F)C(F)(F)F)C(F)(F)C(F)(F)C(F)(F)F`, the outcome was inactive. Same read-out and setting: the same measure for `CS(C)(=O)=O`: “inactive”. For the molecule `O=C(O)C(F)(F)C(F)(F)OC(F)(F)F`, the outcome was inactive. Take `FC(F)(F)C(F)(F)C(F)(F)C(F)(F)C(F)(F)CCI`: the outcome was inactive.

With `O=C(O)C(F)(OC(F)(F)C(F)(OC(F)(F)C(F)(OC(F)(F)C(F)(F)C(F)(F)F)C(F)(F)F)C(F)(F)F)C(F)(F)F` (stereo not given), the result was inactive. Regarding `CCCCCCCCC(F)(F)C(F)(F)C(F)(F)C(F)(F)C(F)(F)C(F)(F)F`, the result was inactive.

Regarding `FC(F)(F)C(F)(F)C(F)(F)C(F)(F)C(F)(F)C(F)(F)C(F)(F)C(F)(F)F`, the result was inactive. On to `O=C(Cl)C(F)(F)C(F)(F)C(F)(F)C(F)(F)C(F)(F)C(F)(F)C(F)(F)C(F)(F)F`, for which the result was inactive and the AC50 was 49.7 µM (active). For the molecule `CCc1ccc(C(c2ccc(CC)cc2)C(Cl)Cl)cc1`, the AC50 is 12.9 µM (active).

Regarding `Nc1ccc([N+](=O)[O-])cc1O`, the result was inactive.

In the case of `FC(F)(F)C(F)(F)CNCC(F)(F)C(F)(F)F`, the outcome was inactive. For the molecule `CC(=O)Nc1ccc(N=Nc2cc(C)ccc2O)cc1`, the outcome was inactive. As to `C=CC(=O)OCC(F)(F)C(F)(F)C(F)(F)C(F)(F)COC(=O)C=C`, the half-maximal activity concentration (AC50) was 33.8 µM (active) and 22.1 µM (active). For `O=C(O)C(F)(OC(F)(F)C(F)(OC(F)(F)C(F)(F)C(F)(F)F)C(F)(F)F)C(F)(F)F` (stereo not given), the outcome was inactive. Take `N=C(N)C(F)(F)C(F)(F)C(F)(F)C(F)(F)C(F)(F)C(F)(F)C(F)(F)F`: the outcome was inactive and the AC50 is 46.3 µM (active). Regarding `OCC(F)(F)C(F)(F)C(F)(F)C(F)(F)C(F)(F)C(F)(F)F`, the result was inactive. Turning to `OCC(F)(F)C(F)(F)C(F)(F)C(F)F`, the result was inactive.

Take `OCC(F)(F)C(F)(F)C(F)(F)C(F)(F)C(F)(F)C(F)F`: the outcome was inactive.

Consider `O=C(O)C(F)(F)C(F)(F)C(F)(F)C(F)(F)C(F)(F)C(F)(F)C(F)(F)C(F)(F)C(F)(F)C(F)(F)C(F)(F)C(F)(F)F`, for which the result was inactive. `CCCCNc1ccccc1`: the result was inactive. For the molecule `FC(F)(F)C(F)(F)C(F)(F)C(F)(F)C(F)(F)C(F)(F)CCS`, the outcome was inactive.

Regarding `CCCCC(CC)COP(=O)(O)OCC(CC)CCCC` (stereo not given), the outcome was inactive. On to `CC(CCl)OP(=O)(OC(C)CCl)OC(C)CCl` (stereo not given), for which the outcome was inactive. Turning to `O=C(O)C(F)(F)C(F)(F)C(F)F`, the result was inactive.

Take `C=CC(F)(F)C(F)(F)C(F)(F)C(F)(F)C(F)(F)C(F)(F)C(F)(F)C(F)(F)F`: the result was inactive. In the case of `FC(F)(F)C(F)(F)C(F)(F)C(F)(F)C(F)(F)C(F)(F)C(F)(F)C(F)(F)CCS`, the result was inactive. Regarding `O=C(O)C(F)(F)C(F)(F)C(F)(F)C(F)(F)C(F)(F)C(F)(F)C(F)(F)C(F)(F)Cl`, the AC50 is 47.5 µM (active) and 30 µM (active). Take `O=C(O)C=C(C(F)(F)F)C(F)(F)F`: the result was inactive.

With `OCC(F)(F)C(F)(F)C(F)(F)F`, the outcome was inactive. Take `C=C(C)C(=O)OCC(F)(F)C(F)(F)C(F)(F)C(F)(F)C(F)(F)C(F)(F)C(F)(F)F`: the result was inactive. As to `CCCCOCCOCCOC(=O)CCCCC(=O)OCCOCCOCCCC`, the outcome was inactive. With `FC(F)(F)C(F)(F)C(F)(F)C(F)(F)C(F)(F)C(F)(F)C(F)(F)Br`, the result was inactive. Same read-out and setting: to `COC(=O)CCC(F)(F)C(F)(F)C(F)(F)C(F)(F)F` belongs “inactive”; to `O=C(O)C(F)(F)C(F)(F)C(F)(F)C(F)(F)C(F)(F)C(F)(F)C(F)(F)C(F)(F)C(F)(F)C(F)(F)C(F)(F)C(F)(F)C(F)(F)F`, “inactive”; to `O=S(=O)(O)C(F)(F)C(F)(F)C(F)(F)C(F)(F)C(F)(F)C(F)(F)C(F)(F)F`, “inactive”.
